# Shown are actives, neighbours in structure and some others; about 1.6% of the full set was active somewhere.
# KCNQ2 enhance – potentiators of rat KCNQ2 potassium channel; O88943; B-score at 10 µM; 0.54% of 310,000 active; CHO-K1 KCNQ2, FluxOR thallium flux fluorescence; active compounds read high;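 active means fluorescence ratio B-score at least 3 SD of library B-scores, with initial fluorescence B-score within 3 of them, cut at about 5.3 in these data; same plate scores as AID 2156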;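 further: B-score of peak minus minimum over baseline fluorescence ratio after K+ and Tl+ stimulus; positive B-score means potentiation of KCNQ2 with more thallium influx and brighter signal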
# KCNQ2 block – blocks the rat KCNQ2 potassium channel; O88943; CHO-K1 KCNQ2, FluxOR thallium flux, 20 min; active compounds read low; B-score at 10 µM; 1.1% of 310,000 active;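 active means fluorescence ratio B-score at most minus 3 library SDs, with starting brightness B-score within 2 library SDs, cut at about -5.5 in these data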
# KCNQ2 block conf – confirmation of rat KCNQ2 potassium channel inhibitors; KCNQ2-expressing cells, thallium flux, inhibition; active compounds read low; activity change, negative = inhibition, % at 10 µM; AID 493025; 57% of 1,000 active; shares compounds with KCNQ2 block;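 further: 0% = vehicle wells and values are ratio percent relative to vehicle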
# KCNQ1 spec – human KCNQ1 activity in KCNQ2 inhibitor specificity screen. shares compounds with KCNQ2 block. KCNQ1-expressing cells, FluxOR thallium flux fluorescence; active compounds read low. activity change, negative = inhibition, % at 10 µM. 15% of 1,000 active. AID 493026;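 active means activity change at least 3 SD of negative controls below their mean in both duplicate wells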;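 further: CHO cells stably transfected with KCNQ1 and depolarized by potassium stimulus; peak minus minimum fluorescence over baseline after thallium addition; 0% = vehicle negative control and -100% = blank without thallium stimulus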
# CHO parental ctr – KCNQ2 inhibitor counter-screen hit in parental CHO cells | shares compounds with KCNQ2 block | thallium flux counter-screen; active compounds read low | activity change, % at 10 µM | 14% of 1,000 active;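 further: 0% = vehicle negative controls with stimulus buffer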
# KCNQ2 patch conf – confirmation of rat KCNQ2 potassium channel inhibitors. KCNQ2-expressing cells, automated patch clamp current. 49% of 550 active. AID 588531. shares compounds with KCNQ2 block. calls only at 10 µM
# Kir21 conf inh – confirmation of mouse Kir2.1 potassium channel inhibitors | shares compounds with KCNQ2 enhance | Kir2.1-expressing cells, FluxOR thallium flux fluorescence; active compounds read low | Tl flux remaining, % of negative control (active compounds read low), % at 10 µM | 41% of 2,300 active;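 active means Primary-screen hit whose thallium flux fell at least 3 control SD below untreated wells in both duplicates, with normal baseline fluorescence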;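 further: 0% = blank wells without stimulus and 100% = stimulated no-compound controls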
# Target sequence (P35561 whole entry, looked up): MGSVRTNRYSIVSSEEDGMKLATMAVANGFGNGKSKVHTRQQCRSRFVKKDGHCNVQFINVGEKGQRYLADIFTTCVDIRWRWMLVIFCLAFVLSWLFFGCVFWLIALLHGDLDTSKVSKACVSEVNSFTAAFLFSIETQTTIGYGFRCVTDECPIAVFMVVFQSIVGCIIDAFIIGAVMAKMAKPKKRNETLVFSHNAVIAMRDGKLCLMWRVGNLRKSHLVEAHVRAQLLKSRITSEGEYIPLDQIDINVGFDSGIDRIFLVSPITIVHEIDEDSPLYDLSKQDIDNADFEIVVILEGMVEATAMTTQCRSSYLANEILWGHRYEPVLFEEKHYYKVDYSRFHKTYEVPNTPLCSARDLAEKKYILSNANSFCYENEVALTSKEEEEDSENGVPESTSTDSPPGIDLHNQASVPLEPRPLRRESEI
# HEK293 ctr – counter-screen for Kir2.1 inhibitors: effect in parental HEK293 cells. shares compounds with KCNQ2 enhance. 19% of 2,300 active. FluxOR signal as % of negative control (100 = no effect), % at 10 µM. FluxOR thallium flux fluorescence; 0% = unstimulated blank wells. AID 2105;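 active means dye signal at least 3 control SD above or below untreated wells in both duplicates, raw fluorescence within 3, either direction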;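 further: percent is based on the flux ratio of peak minus minimum fluorescence over baseline F0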
# CHO-K1 Tl ctr – parental CHO-K1 activity in KCNQ2 potentiator counter-screen | activity increase over 3SD of controls, % at 10 µM | parental CHO-K1 cells, FluxOR thallium flux fluorescence; zero = vehicle mean+3SD, 100% = vehicle-minus-blank window | AID 2282 | shares compounds with KCNQ2 enhance | 43% of 1,200 active;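 active means signal rise of at least 3 SD above the untreated control mean, in both duplicate wells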;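 further: counter screen of KCNQ2 potentiator hits so any rise reflects channel-independent effects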
# KCNQ1 pot spec – selectivity of KCNQ2 potentiators: effect on human KCNQ1; shares compounds with KCNQ2 enhance; CHO KCNQ1 stable, FluxOR thallium flux fluorescence; beyond 3SD, as % of vehicle-control signal; activation over 3SD threshold, % at 10 µM; 28% of 1,200 active; AID 2283;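 active means fluorescence ratio rise of at least 3 SD of vehicle wells above their mean, in both replicate wells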;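 further: 0% = vehicle mean plus 3 SD and 100% = vehicle minus unstimulated blank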
# KCNQ2 pot confirm – rat KCNQ2 channel potentiator confirmation. shares compounds with KCNQ2 enhance. CHO-KCNQ2 cells, FluxOR thallium flux fluorescence. potentiation, less the hit threshold, % at 10 µM. 68% of 1,200 active. AID 2287;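 active means fluorescence ratio rising 3 SD or more over the vehicle control mean in both replicates, plus primary screen hit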;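 further: peak minus minimum thallium fluorescence divided by baseline after K/Tl stimulus; 0% = vehicle mean plus 3 SD and 100% = vehicle minus unstimulated blank difference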
# Kir2-1 sel – mouse Kir2.1 off-target activity of KCNQ2 potentiators; HEK293 Kir2.1, FluxOR thallium flux fluorescence; shares compounds with KCNQ2 enhance; 2% of 1,200 active; activity over 3SD threshold, % at 10 µM;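 active means fluorescence ratio rise of at least 3 SD above the vehicle-control mean, seen in both replicates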;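 further: 0% = vehicle mean plus 3 SD and 100% = vehicle minus no-stimulus blank window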
# KCNQ2 W236L MoA – potentiates the retigabine-insensitive rat KCNQ2 W236L mutant channel. shares compounds with KCNQ2 enhance. CHO KCNQ2-W236L, automated patch clamp current. current increase over 3SD of negative controls (%), active compounds read high, % at 25 µM. 10% of 940 active;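 active means current increase at least 3 SD of the untreated controls above them in both duplicate recordings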
# The depositor's hits bear a star; i = inactive; . = not tested or not shown; + = active, no number; ! = not active in a repeat. Unless noted, how the calls were made is not given here.
SMILES,KCNQ2 enhance,KCNQ2 block,KCNQ2 block conf,KCNQ1 spec,CHO parental ctr,others
COc1ccc(C(=O)Oc2cc(C)c(CN3CCOCC3)cc2C)cc1OC,.,i,.,.,.,
N#Cc1nc(COc2ccccc2)oc1N1CCC(Cc2ccccc2)CC1,-11,-11*,-30%*,i,i,KCNQ2 patch conf=i
CNC[C@H](Cc1ccccc1)NC[C@@H](Cc1cccc2ccccc12)NCCc1ccc(C)cc1,-8.4,-8.4*,i,i,i,Kir21 conf inh=14%*;HEK293 ctr=i
O=C(NNS(=O)(=O)c1ccc(C(F)(F)F)cc1)c1cnn(-c2ccccc2)c1C(F)(F)F,1.2,i,.,.,.,
COc1ccc(C(=O)NC(=S)Nc2ccc(CN3CCOCC3)cc2)cc1Br,1.1,i,.,.,.,
O=C(c1cc(-c2ccc(Cl)s2)nc2ccccc12)N1CCCC1,0.14,i,.,.,.,
COc1c(Cl)cc(-c2noc(C)c2C(=O)NCc2ccccc2)cc1Cl,4.4,i,.,.,.,
CC1(C)CCc2cc(-c3ccnc(=S)[nH]3)ccc2O1,.,i,.,.,.,
Cc1ccc(C(=O)c2no[n+]([O-])c2C(=O)c2ccc(C)cc2)cc1,-9.7,-9.7*,-28%*,i,i,KCNQ2 patch conf=i;Kir21 conf inh=70%*;HEK293 ctr=62%*;Kir2-1 sel=-62
CCOc1cc(/C=N/N=C(N)N)ccc1OCc1ccc(Cl)cc1,-10,-10*,i,i,i,Kir21 conf inh=62%*;HEK293 ctr=i
C=C1CC(C(=O)N/N=C/c2ccccc2)C1,1.9,i,.,.,.,
O=C(OCC#CCSc1nnc(-c2ccc([N+](=O)[O-])cc2)o1)c1cccs1,.,i,.,.,.,
CCC(C)c1ccc(S(=O)(=O)N2CCN3CCCC3C2)cc1 (configuration not stated),.,i,.,.,.,
O=C1CC(N2CCN(Cc3ccc(Cl)cc3)CC2)C(=O)N1CCc1ccccc1 (configuration not stated),5.8*,i,.,.,.,Kir21 conf inh=i;HEK293 ctr=i;CHO-K1 Tl ctr=-9;KCNQ1 pot spec=-22;KCNQ2 pot confirm=22*;Kir2-1 sel=-53;KCNQ2 W236L MoA=i
Cc1cccc(Oc2cc(NC(=O)c3ccccc3)cc([N+](=O)[O-])c2)c1,-7.3,-7.3*,i,i,i,
CC(C)=CCc1c(O)ccc2c1OC(c1ccc(O)c(O)c1)CC2=O (configuration not stated),-8.7,-8.7*,i,i,i,Kir21 conf inh=54%*;HEK293 ctr=i
O=C1NC(=O)/C(=C\c2ccccc2OCc2ccccc2)S1,0.21,i,.,.,.,
S=C(NCC1CCCO1)N1CCN(c2nc(-c3ccc(Cl)cc3)cs2)CC1 (configuration not stated),.,i,.,.,.,Kir21 conf inh=i;HEK293 ctr=i
CC1=C(C(=O)OCCOc2ccccc2)C(c2ccsc2)NC(=O)N1C (configuration not stated),.,i,.,.,.,
Cc1ccc(NC(=O)C2CCN(S(=O)(=O)c3ccc4c(c3)CCCC(=O)N4)CC2)c(Br)c1,0.08,i,.,.,.,
N#CC1(c2ccccc2)CCC(=NO)CC1 (configuration not stated),0.77,i,.,.,.,
COc1cc(C)c(C(=O)Oc2cc(C)c(C(=O)O)c(O)c2)c(O)c1,7*,i,.,.,.,Kir21 conf inh=i;HEK293 ctr=i;CHO-K1 Tl ctr=45*;KCNQ1 pot spec=-11;KCNQ2 pot confirm=14*;Kir2-1 sel=-22;KCNQ2 W236L MoA=21%*
Cc1cc(=O)n2cccc(O)c2n1,0.64,i,.,.,.,
CN(C)CCCNS(=O)(=O)c1ccc(Cl)s1,0.01,i,.,.,.,
Cc1nn(C)cc1CNCc1c(C(=O)N2CCCCC2)nc2c(C)cccn12,.,i,.,.,.,
SMILES,KCNQ2 enhance,KCNQ2 block,KCNQ2 block conf,KCNQ1 spec,CHO parental ctr,others
Cc1onc(-c2ccccc2)c1C(=O)OCC(=O)Nc1ccc2c(c1)OCO2,.,i,.,.,.,
COc1cc(/C=C2\C(=O)ON=C2c2ccccc2)cc(Cl)c1O,2.9,i,.,.,.,
COc1ccccc1NC(=O)CNC(=O)c1ccc(Br)o1,2.2,i,.,.,.,
CCc1ccc(-c2csc(NC(=O)C3CCCO3)c2C(=O)OC(C)C)cc1 (configuration not stated),-8.3,-8.3*,-29%*,i,i,
Clc1ccc(OCc2nnc(-c3ccccc3Br)o2)c(Cl)c1,0.85,i,.,.,.,
Cc1ccccc1CSCCNC(=O)COc1ccc(Cl)cc1,-8.6,-8.6*,i,i,i,
OCCNc1nc(Nc2ccc(Br)cc2)nc2ccccc12,-12,-12*,-26%*,i,i,KCNQ2 patch conf=i;Kir21 conf inh=30%*;HEK293 ctr=i
COc1ccc(S(=O)(=O)Nc2ccccc2OC)cc1C,1.6,i,.,.,.,
COc1ccc(-c2nc(CSCC(=O)NC3CCCc4ccccc43)c(C)o2)cc1OC (configuration not stated),-10,-10*,i,i,i,
O=C(Nc1nc2c(F)cccc2s1)c1ccco1,0.45,i,.,.,.,
CCN(CC(=O)NCc1cccs1)C(=O)c1ccc(OC)c(OC)c1,.,i,.,.,.,
N=C(N)SCc1cn(-c2ccccc2)nc1-c1ccc(Br)cc1,-12,-12*,i,i,i,Kir21 conf inh=13%*;HEK293 ctr=56%*
CCc1cccc(C)c1NC(=O)Nc1c(Br)cnn1C,.,i,.,.,.,
O=C(CN1C(=O)NC2(CCCC2)C1=O)OCCOc1ccc(Cl)cc1Cl,.,i,.,.,.,
CC[C@@H](C)[C@H](CNC)NC[C@@H](Cc1cccc2ccccc12)NCCc1cccc(C(F)(F)F)c1,-8.5,-8.5*,-29%*,i,i,KCNQ2 patch conf=i;Kir21 conf inh=22%*;HEK293 ctr=i
CC1(C)CC(n2c(=S)[nH]c3ccccc3c2=O)CCO1 (configuration not stated),0.74,i,.,.,.,
O=C(/C=C/c1ccc(Cl)cc1)c1cccnc1,-7.6,-7.6*,-28%*,i,i,KCNQ2 patch conf=i;Kir21 conf inh=68%*;HEK293 ctr=i
